This is an account of results in PubChem BioAssay (Tox21).

Several values for one entry are separate records, joined by “and”; a condition that tells them apart may be missing. Equal entries are not always repeated. Records with an inconclusive call do not appear. The source holds several records for some structures; these can differ, active in one and inactive in another. Activity calls are given as the source filed them. Unless noted, the call rests on the fitted dose curve; in most records, active means well fitted curve in the direction sought with a large enough effect in the repeat runs; inconclusive means weak or mixed curves; inactive means no such curve, though single readings can be large; an effect the other way counts as inactive or inconclusive.

Test [1] is described as follows: qHTS assay for small molecules that induce genotoxicity in human embryonic kidney cells expressing luciferase-tagged ATAD5 (AID 651632). Further: on the % scale 0 is the no-effect control and ±100 the full control effect; nearly all actives have a fitted effect of over 15% in size. The method, boiled down:
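HEK293T cells carrying a luciferase reporter tagged to ATAD5 were exposed to compound or DMSO vehicle for 16 hr at 37C, 5% CO2. Amplite was added, and after 30 min at room temperature luciferase activity was read as a marker of ATAD5 induction.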
A general note: Quantitative high-throughput screening tests each substance at several concentrations.

Test [2] is described as follows: qHTS assay for small molecules that induce genotoxicity in human embryonic kidney cells expressing luciferase-tagged ATAD5 - cell viability (AID 651634; calls by dose curve; further: nearly all actives have a fitted effect of over 25% in size; further: potency means the concentration at half of the fitted maximal effect). In short, it runs like this:
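HEK293T cells expressing luciferase-tagged ATAD5 were exposed to compound or DMSO for 15.5 hr at 37C, 5% CO2. Viability was then read as live-cell protease activity by CellTiter-Fluor fluorescence after 30 min at 37C.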

The nature of test [3]: qHTS assay for small molecule disruptors of the mitochondrial membrane potential - cell viability (AID 720634; calls by dose curve; further: nearly all actives have a fitted effect of over 20% in size; further: potency means the concentration at half of the fitted maximal effect). In short, it runs like this: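 HepG2 cells seeded overnight at 37 C, then exposed to compound or DMSO for 1 hr at 37 C, 5% CO2. m-MPI dye added, then CellTiter-Glo for 30 min at room temperature; viability read as ATP luminescence.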
Test [4] can be described thus: qHTS assay for small molecule disruptors of the mitochondrial membrane potential (AID 720635). Further: potency means the concentration at half of the fitted maximal effect. In short, it runs like this: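 Mitochondrial membrane potential tracked with Mito-MPS dye, red aggregates (ex 540/em 590 nm) against green monomers (ex 490/em 535 nm). Compound treatment 1 hr at 37C, dye 30 min in HepG2.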
Test [5] can be described thus: qHTS assay to test for compound auto fluorescence at 590 nm (red) in HepG2 cells (AID 720674). Further: on the % scale 0 is the no-effect control and ±100 the full control effect. The method, boiled down:
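We screened compounds on adherent HepG2 cells, incubating them for an hour at 37 C in 5% CO2 before reading emission at 590 nm under 540 nm excitation; values reflect equivalence to Rose Bengal sodium fluorescence.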

A short description of test [6]: qHTS assay to test for compound auto fluorescence at 535 nm (green) in HepG2 cells (AID 720675). Further: on the % scale 0 is the no-effect control and ±100 the full control effect.
A short description of test [7]: qHTS assay to test for compound auto fluorescence at 460 nm (blue) in HEK293 cells (AID 720678). Further: on the % scale 0 is the no-effect control and ±100 the full control effect. In short, it runs like this:
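Blue read-out at excitation 405 nm and emission 460 nm follows overnight compound exposure of HEK293 cells at 37C in 5% CO2. Activity is given as auto fluorescence equivalency to triamterene.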

Test [8] in a line: qHTS assay to test for compound auto fluorescence at 590 nm (red) in HEK293 cells (AID 720679). Further: on the % scale 0 is the no-effect control and ±100 the full control effect. The method, boiled down: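 Red channel, Ex/Em 540/590nm; signal expressed as equivalency to Rose Bengal sodium. HEK293, 2,000 cells/well, 10% dialyzed FBS; 23 nL compound pinned after 4-5 hr attachment; overnight 37C/5% CO2 before reading.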
Test [9] can be described thus: qHTS assay to test for compound auto fluorescence at 535 nm (green) in HEK293 cells (AID 720680). Further: on the % scale 0 is the no-effect control and ±100 the full control effect.
Test [10] in a line: qHTS assay to test for compound auto fluorescence at 460 nm (blue) in HEK293 cell free culture (AID 720681). Further: on the % scale 0 is the no-effect control and ±100 the full control effect. In short, it runs like this:
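Blue fluorescence (Ex 405/Em 460 nm, triamterene-equivalent) was read immediately after pin transfer of compound or DMSO into medium (DMEM, 10% FBS) without cells.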

A short description of test [11]: qHTS assay to test for compound auto fluorescence at 535 nm (green) in HEK293 cell free culture (AID 720682). Further: on the % scale 0 is the no-effect control and ±100 the full control effect. The method, boiled down:
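Read-out: 485/535 nm fluorescence intensity, calibrated against fluorescein. Medium only (DMEM + 10% FBS, no cells); test compound or DMSO vehicle added by pintool before plate reading.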

Test [12] is described as follows: qHTS assay to test for compound auto fluorescence at 590 nm (red) in HEK293 cell free culture (AID 720683). Further: on the % scale 0 is the no-effect control and ±100 the full control effect. In short, it runs like this:
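Red-channel autofluorescence of compounds in culture medium (DMEM, 10% FBS), no cells, measured at 540/590 nm. Rose Bengal sodium is the reference fluorophore for equivalence.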

Test [13] in a line: qHTS assay to test for compound auto fluorescence at 590 nm (red) in HepG2 cell free culture (AID 720684). Further: on the % scale 0 is the no-effect control and ±100 the full control effect. In short, it runs like this:
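Steps: dispense MEM/10% FBS medium, no cells; pin compound or DMSO vehicle; read red channel, Ex/Em 540/590 nm. Output given as Rose Bengal sodium equivalents.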

Test [14] in a line: qHTS assay to test for compound auto fluorescence at 460 nm (blue) in HepG2 cell free culture (AID 720685). Further: on the % scale 0 is the no-effect control and ±100 the full control effect. The method, boiled down:
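Compound (23 nL) or DMSO pinned into cell-free MEM with 10% FBS; blue fluorescence read at 405/460 nm excitation/emission, expressed as auto-fluorescence equivalency to triamterene.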

Test [15] is described as follows: qHTS assay to test for compound auto fluorescence at 535 nm (green) in HepG2 cell free culture (AID 720686). Further: on the % scale 0 is the no-effect control and ±100 the full control effect.
The nature of test [16]: qHTS assay to test for compound auto fluorescence at 460 nm (blue) in HepG2 cells (AID 720687). Further: on the % scale 0 is the no-effect control and ±100 the full control effect. In short, it runs like this: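 Blue-channel autofluorescence (Ex/Em 405/460 nm, triamterene-equivalent) was measured after 1 hr compound exposure at 37 C, 5% CO2. Cells were HepG2, plated overnight at 37 C in MEM plus 10% FBS.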
In test [17] the target is Glucocorticoid receptor (Homo sapiens) (UniProt P04150). Briefly: qHTS assay to identify small molecule agonists of the glucocorticoid receptor (GR) signaling pathway (AID 720691; active means well fitted activation curve with a large enough effect in the signal ratio in the repeat runs, not every such curve was filed as active; the % refers to the signal ratio; further: on the % scale 0 is the no-effect control and ±100 the full control effect). The settings on record: GR-bla HeLa, beta-lactamase reporter ratio, 18 h; activation: at 62.4 µM (top of the series). In short, it runs like this: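 GR-bla HeLa cells (beta-lactamase reporter under glucocorticoid response element) were plated 4 h at 37 C/5% CO2, given compounds in DMSO, and incubated 18 h at 37 C. LiveBLAzer B/G FRET substrate was added for 2 h at room temperature, then fluorescence intensity read.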
Sequence of Glucocorticoid receptor (Homo sapiens) (P04150 whole entry, looked up): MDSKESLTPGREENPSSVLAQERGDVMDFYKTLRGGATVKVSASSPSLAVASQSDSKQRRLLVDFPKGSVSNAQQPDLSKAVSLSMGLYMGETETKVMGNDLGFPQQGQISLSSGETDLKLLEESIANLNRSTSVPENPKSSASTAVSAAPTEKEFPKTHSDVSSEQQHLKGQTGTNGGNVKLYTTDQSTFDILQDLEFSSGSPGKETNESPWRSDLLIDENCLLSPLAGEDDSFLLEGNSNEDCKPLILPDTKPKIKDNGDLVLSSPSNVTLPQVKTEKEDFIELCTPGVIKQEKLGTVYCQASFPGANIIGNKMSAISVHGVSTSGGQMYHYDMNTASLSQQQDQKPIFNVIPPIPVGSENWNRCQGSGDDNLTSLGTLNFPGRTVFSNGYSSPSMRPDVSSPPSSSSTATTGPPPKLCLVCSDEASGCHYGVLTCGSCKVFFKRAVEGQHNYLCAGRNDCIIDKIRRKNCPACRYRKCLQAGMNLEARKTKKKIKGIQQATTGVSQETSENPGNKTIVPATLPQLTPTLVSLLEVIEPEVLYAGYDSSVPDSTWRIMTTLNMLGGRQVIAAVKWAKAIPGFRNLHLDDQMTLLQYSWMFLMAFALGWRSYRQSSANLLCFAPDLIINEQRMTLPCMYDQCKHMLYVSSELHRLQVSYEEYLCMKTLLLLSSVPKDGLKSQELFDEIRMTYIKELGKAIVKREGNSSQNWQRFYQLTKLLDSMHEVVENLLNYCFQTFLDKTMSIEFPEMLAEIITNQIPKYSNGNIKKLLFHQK

The target is the same in test [18]. Briefly: qHTS assay to identify small molecule antagonists of the glucocorticoid receptor (GR) signaling pathway (AID 720692; active means well fitted inhibition curve with a large enough effect in the signal ratio in the repeat runs, not every such curve was filed as active; the % refers to the signal ratio; further: potency means the concentration at half of the fitted maximal effect). In short, it runs like this: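 GR-bla HeLa cells (beta-lactamase reporter under glucocorticoid response element) were pre-plated 4 h at 37 C, treated with compounds plus 5 nM dexamethasone (final) for 18 h, then read by LiveBLAzer B/G FRET fluorescence after 2 h.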

Test [19] is described as follows: qHTS assay for small molecule agonists of the p53 signaling pathway - cell viability (AID 651633; calls by dose curve; further: potency means the concentration at half of the fitted maximal effect; nearly all actives have a fitted effect of over 30% in size). In short, it runs like this:
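Viability counter-read: CellTiter-Glo luminescence (30 min, room temperature) in the same p53RE-bla plates. These plates had been exposed to compounds for 16 h at 37 C.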

For `CN(C/C=C/C#CC(C)(C)C)Cc1cccc2ccccc12`, the Potency result in [1], in [2], in test [3], in test [4], in [5] and in test [6] was “inactive” each time. The Potency result in [7], in [8], in test [10], in test [12], in test [13] and in [14] was “inactive” throughout. In addition, the Potency entry in [15], in test [16], in test [17] and in test [18] was “inactive” throughout. In addition, the molecule was called inactive in test [9] and in test [11].
Regarding `CCOC(=O)c1nc(C(Cl)(Cl)Cl)n(-c2ccc(Cl)cc2Cl)n1`, the Potency result in test [1], in test [2], in [5], in test [6], in test [7] and in test [8] was “inactive” in each case. Further, the Potency result in test [12], in test [13], in test [14] and in test [16] was “inactive” throughout. For the same molecule, the molecule was called inactive in test [9] and in test [11].
Regarding `CCCN(CCC)c1c([N+](=O)[O-])cc(C(F)(F)F)c(N)c1[N+](=O)[O-]`, the Potency result in test [1], in test [5], in test [6], in [7], in test [8] and in test [10] was “inactive” each time. Further, the Potency result in test [12], in test [13], in [14], in test [15] and in [16] was “inactive” each time. Further, the Potency in test [19] is 30.5 µM (active); in test [4], 4.31 µM (active). For the same molecule, the call in test [9] and in test [11] was inactive.
Turning to `O=CC=C(c1ccccc1)c1ccccc1`, the Potency entry in test [1], in test [2], in test [5], in [6], in test [7] and in test [8] was “inactive” each time. In addition, the Potency result in [12], in test [13], in [14], in test [15] and in test [16] was “inactive” each time. Further, in test [4], the Potency is 30.9 µM (active). Moreover, the molecule was classed as inactive in test [9] and in test [11].
On to `NNc1nc(-c2ccccc2)cs1`, for which the Potency entry in [1], in [3], in test [5], in test [6], in test [7] and in test [10] was “inactive” in each case. Moreover, the Potency result in test [12], in test [14], in [16] and in test [17] was “inactive” each time. Besides, the Potency was 4.99 µM (active) in [2] and 1.58 µM (active) in test [4]. Moreover, the molecule was classed as inactive in test [9] and in test [11].
Take `CSc1ccc(/C=C2/C(C)=C(CC(=O)O)c3cc(F)ccc32)cc1`: the Potency entry in test [1], in test [3], in test [5], in [6], in [7] and in test [10] was “inactive” throughout. For the same molecule, the Potency entry in test [12], in test [13] and in test [16] was “inactive” each time. The Potency in [19] was 26.6 µM (active). In addition, the call in test [9] was inactive.
Regarding `Clc1ccccc1C(c1ccccc1)(c1ccccc1)n1ccnc1`, the Potency entry in [1], in test [5], in test [6], in [7], in test [8] and in test [10] was “inactive” throughout. For the same molecule, the Potency entry in test [12], in [14], in test [15] and in [16] was “inactive” throughout. Moreover, the Potency was 19.3 µM (active) in test [19]; “inactive and 54.5 µM (active)” in test [3]; 10.1 µM (active) and 9.69 µM (active) in test [4]; 7.23 µM (active) in test [18]. For the same molecule, the call in [9] and in test [11] was inactive.
Regarding `NC(=NCCCCCCN=C(N)/N=C(\N)Nc1ccc(Cl)cc1)/N=C(\N)Nc1ccc(Cl)cc1`, the Potency result in [1], in test [3], in test [5], in test [7], in test [8] and in test [10] was “inactive” throughout. The Potency entry in [12], in test [13], in test [15] and in test [16] was “inactive” in each case. In test [19], the Potency was 38.2 µM (active) [middle of 4 runs]. The molecule was classed as inactive in [9] and in [11].
